A selection: hits, their analogues and other compounds. The true share with any hit is near 19%.
HepG2 viability: kills HepG2 cells in TGF-b inhibitor counter-screen; HepG2 CAGA-GFP viability, ATP luminescence, 18 h; 0.76% of 410,000 active; Potency, µM (top dose mostly 46.1 µM), most hits filed as cytotoxic
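HepG2 CAGA-GFP cells (1000/well, DMEM with 1% FBS) received compound, then TGF-beta at 500 pg/mL final, and were incubated 18 hours at 37 degrees C. Viability was read by CellTiter-Glo luminescence. Media-only wells were set as complete cell-killing and DMSO as no toxicity.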
IL1B secr inh: inflammasome signaling inhibition, IL-1 beta readout | 4.7% of 360,000 active | AID 743279 | activity change, % at 57.5 µM | THP-1 LPS/ATP IL-1B secretion, AlphaLISA, 16 h; active compounds read low; in the data active = activity change below about -50%; inconclusive = mostly about -30% to -49%
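Secreted IL-1B measured by AlphaLISA bead assay after 16 h compound exposure of THP-1 cells; compounds (final up to 57.5 uM) added 1 h before LPS (250 ng/mL) and ATP (1.25 mM) stimulation; lower signal means less secretion.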
TDP1 block: blocks human tyrosyl-DNA phosphodiesterase 1 | Q9NUW8 | recombinant TDP1, AlphaScreen DNA substrate cleavage | Potency, µM (top dose mostly 130 µM), usual class: inhibitors | 0.28% of 350,000 active; note: nearly all actives have a fitted effect of over 40% in size
Target sequence (Q9NUW8 whole entry, looked up): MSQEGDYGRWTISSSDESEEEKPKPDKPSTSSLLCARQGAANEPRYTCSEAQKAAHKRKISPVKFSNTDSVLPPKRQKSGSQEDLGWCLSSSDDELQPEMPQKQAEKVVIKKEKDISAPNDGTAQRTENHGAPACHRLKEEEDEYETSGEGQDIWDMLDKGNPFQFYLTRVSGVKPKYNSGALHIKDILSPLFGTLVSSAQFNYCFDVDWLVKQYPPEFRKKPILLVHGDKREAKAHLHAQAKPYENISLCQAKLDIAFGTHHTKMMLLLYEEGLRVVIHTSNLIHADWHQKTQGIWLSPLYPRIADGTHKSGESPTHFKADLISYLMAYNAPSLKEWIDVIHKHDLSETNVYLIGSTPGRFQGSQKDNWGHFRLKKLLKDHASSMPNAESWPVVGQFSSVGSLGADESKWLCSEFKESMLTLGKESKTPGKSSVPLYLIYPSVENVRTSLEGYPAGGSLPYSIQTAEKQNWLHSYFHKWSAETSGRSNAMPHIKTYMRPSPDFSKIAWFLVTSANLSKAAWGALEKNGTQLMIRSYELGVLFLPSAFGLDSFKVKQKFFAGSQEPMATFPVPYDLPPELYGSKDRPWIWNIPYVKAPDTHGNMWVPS
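Signal: AlphaScreen proximity between streptavidin donor and anti-FITC acceptor beads on intact substrate. Reaction: Tdp1 1 nM, substrate 15 nM final, 5 min RT after 15 min compound preincubation.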
TGFb SMAD3 inh: blocks TGF-b signaling; HepG2 CAGA-GFP TGF-b/SMAD3 reporter, GFP fluorescence, 18 h; TGF-beta stimulated, 500 pg/mL final; 1.2% of 410,000 active; Potency, µM (series often up to 46.1 µM), hits mostly inhibitors; note: nearly all actives have a fitted effect of over 65% in size
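Inhibition of TGF-beta-driven CAGA-GFP reporter expression in HEPG2 cells is measured by cellular GFP fluorescence after 18 h stimulation with 500 pg/mL recombinant TGF-beta in 1% FBS medium at 37 degrees C.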
DT40 TDP1 no CPT: qHTS for Inhibitors of human tyrosyl-DNA phosphodiesterase 1 (TDP1): qHTS in cells in absence of CPT | DT40 Tdp1-/- hTDP1 cells, no CPT, ATP luminescence, 48 h | Potency, µM (highest dose often 46.2 µM), most hits filed as inhibitors | 15% of 420,000 active | AID 686978, 2013; note: nearly all actives have a fitted effect of over 55% in size
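Chicken DT40 Tdp1-/- cells complemented with human TDP1, screened without camptothecin (DMSO vehicle only), 400 cells/well. Compounds pin-transferred, cells incubated at 37 °C for at least 48 hr. Growth read as ATP-dependent luminescence (CellTiter-Glo, 30 min at RT).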
TDP1 cell CPT: growth inhibition of DT40 Tdp1-/-;hTDP1 cells with camptothecin (screen for TDP1 inhibitors); chicken DT40 Tdp1-/-;hTDP1 cells + 20 nM CPT, ATP luminescence, 48 h; Potency, µM (highest dose often 46.2 µM), most hits filed as inhibitors; 12% of 420,000 active; AID 686979; note: nearly all actives have a fitted effect of over 55% in size
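Chicken DT40 Tdp1-/- cells complemented with human TDP1, 400 cells/well, exposed to compounds plus 20 nM camptothecin for at least 48 h at 37 C; viability read as ATP content by CellTiter-Glo luminescence.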
A number is an active result; – = inactive; ? = inconclusive; · = no result shown; [ ] = dose if it differs, or a comment. Unless noted, calls come from the whole dose curve; as a rule, active = well fitted curve in the direction sought with a large enough effect; inconclusive = small, poorly fitted or top-dose-only effect, or another doubt; inactive = no such curve, though single readings can be large; an effect the other way counts as inactive or inconclusive.

SMILES | HepG2 viability | IL1B secr inh | TDP1 block | TGFb SMAD3 inh | DT40 TDP1 no CPT | TDP1 cell CPT
O=C(NC1CC1)C1CCN(Cc2cnn(-c3ccccc3)c2-n2cccc2)CC1 | 22.4µM | – | – | – | – | –
CC(C(=O)N1CCN(Cc2ccccc2)CC1)c1ccc([N+](=O)[O-])cc1 (stereo not drawn) | – | – | – | – | – | –
COc1ccc(-c2nc3sc(CCNC(=O)C(=O)Nc4cc(C)cc(C)c4)c(C)n3n2)cc1 | – | · | – | – | – | –
Fc1ccc2ncc3c(-c4ccccc4)n[nH]c3c2c1 | – | · | – | – | – | –
NS(=O)(=O)c1ccc(N2CCN(CCOc3ccc(Cl)cc3)CC2)nc1 | – | – | – | – | 15µM | ?
O=C1CCc2cc(-c3csc(-c4ccc(O)cc4)n3)ccc2N1 | – | · | · | – | 3.2µM | 11µM
Cc1ccc2oc(-c3ccc(C)c(NC(=O)C(C)(C)Oc4ccc(Cl)cc4)c3)nc2c1 | – | · | – | – | ? | ?
CC(C)c1ccc(NCCC(=O)c2cccs2)cc1 | – | – | – | – | 5.17µM | 5.17µM
O=C(CCCl)N1c2ccccc2C=Cc2ccccc21 | – | – | · | – | 14.6µM | ?
CCOc1ccccc1CNc1nc2nc(C)cc(C)n2n1 | – | · | – | – | – | ?
CC(=O)Nc1ccc(SCC(=O)Nc2ccc3c(c2)OCCO3)cc1 | 3.5µM | – | – | – | ? | –
COc1cccc(NC(=O)Cn2c(=O)n(Cc3ccc4c(c3)OCO4)c(=O)c3oc4ccccc4c32)c1 | – | · | – | ? | – | –
COc1cccc(N2C(=O)C(CC(=O)Nc3ccc(F)cc3)N(CCC3=CCCCC3)C2=O)c1 (stereo not drawn) | – | · | – | ? | 16µM | ?
COc1cccc(/C=N/NC(=O)c2ccc(=O)n(C)c2)c1O | – | – | – | – | 6.51µM | 5.8µM
Cc1ccc(-c2cc(=O)[nH]c3ccccc23)cc1 | – | – | · | ? | 7.3µM | 9.2µM
CCN(c1ccccc1)c1nnc(NC(=O)Nc2ccc(Br)cc2F)s1 | – | · | – | – | ? | ?
COc1ccc(-c2noc(CSc3nnc(C)n3-c3ccc(C)c(C)c3)n2)c(OC)c1 | – | · | – | – | 18.4µM | ?
O=C(Cn1ccnc1)c1ccc(Cl)cc1 | – | – | · | – | – | –
Cc1cc(N/N=C/c2ccccc2[N+](=O)[O-])nc(-n2nc(C)cc2C)n1 | – | -97.4 | – | 2.51µM | 0.92µM | 1.16µM
CC(NC(=O)c1c(O)c2ccccc2n(C)c1=O)c1ccccc1 (stereo not drawn) | – | – | · | – | 18µM | 23µM
O=C(/C=C/c1ccco1)Nc1cccc(C(=O)Nc2ccccc2C(=O)O)c1 | – | – | 40µM | – | – | –
O=C(NCc1ccccc1F)C1CCN(c2nn3cc(-c4ccc(F)cc4)nc3s2)CC1 | – | · | – | – | – | –
Cc1nc([N+](=O)[O-])c(Br)n1CC(=O)c1ccc2ccccc2c1 | 10µM | -120.1 | – | ? | 20.6µM | 20.6µM
CC1(C(=O)NCc2cccc3ccccc23)CCN1C(=O)C1(c2ccccc2)CC1 (stereo not drawn) | – | – | · | – | ? | ?
COc1ccc(-c2ccc(CN3C(C(C)C)C(=O)N(Cc4cn(Cc5ccco5)nn4)CCS3(=O)=O)cc2)cn1 (stereo not drawn) | – | – | · | ? | 20.6µM | 18.4µM
SMILES | HepG2 viability | IL1B secr inh | TDP1 block | TGFb SMAD3 inh | DT40 TDP1 no CPT | TDP1 cell CPT
O=S(=O)(NCCSc1nc2ccccc2o1)c1ccccc1 | – | – | – | – | 16µM | 16µM
O=C(NCc1ccccc1)C1Cc2c(-c3ccc(Cl)cc3)ccnc2O1 (stereo not drawn) | – | – | · | ? | 0.82µM | 0.65µM
COc1ccc(CCC(=O)N2CCN(S(=O)(=O)c3ccc(OC(F)(F)F)cc3)CC2)cc1 | – | – | – | – | – | –
CCn1c(=O)c(C(=O)NCc2ccc(OC)cc2)c(O)c2ccccc21 | – | – | – | – | 23µM | 23µM
COc1cc2nc(NCCc3ccc(Cl)cc3)n3nc(-c4ccccc4)nc3c2cc1OC | – | · | – | – | ? | –
Cc1nc(N)sc1-c1csc(Nc2ccc(Cl)cn2)n1 | – | – | – | – | ? | ?
Cc1ccc(NC(=O)CSc2nc3c(oc4ccccc43)c(=O)n2-c2ccc(F)cc2)c(C)c1 | – | · | – | ? | – | –
CC1=C(c2ccc(Cl)cc2)S(=O)(=O)N=C1N1CCC(C(=O)NCCc2ccco2)CC1 | – | · | – | – | ? | –
O=C(Nc1ccncc1)C1CCN(S(=O)(=O)c2ccc(Cl)c(C(F)(F)F)c2)CC1 | – | ? | – | – | 14.6µM | 16.4µM
CN(C)S(=O)(=O)c1ccc(C(=O)Nc2nnc(-c3ccc4c(c3)CCCC4)o2)cc1 | – | – | – | ? | 5.2µM | 2.9µM
COc1cccc(CN2C(=O)CN(C3CCCCC3)C(=O)C2c2ccc(OC)c(OC)c2)c1 (stereo not drawn) | – | · | – | ? | ? | ?
COc1c(Br)cc(Br)cc1/C=C1/C(=O)N=C(N)N1C | – | -54 | – | – | – | –
COc1cccc(N2CCN(c3ncnc4c3c(-c3ccccc3)cn4-c3ccc(C)cc3)CC2)c1 | – | · | – | – | – | –
CN(C(=O)CO/N=C/c1ccc(Cl)cc1)c1ccccc1 | – | -51 | – | – | – | –
CC(=O)c1ccc(C(=O)N2CCc3c(cnc(C)c3CNC(=O)c3ccc4c(c3)OCO4)C2)s1 | · | · | · | · | – | –[9.04 µM]
Cc1ccc(Cc2cnc(NC(=O)c3ccco3)s2)cc1 | – | – | – | ? | ? | –
Fc1ccc2cnc(-c3ccccc3)c(-c3cccc(C(F)(F)F)c3)c2c1 | – | – | · | ? | 18.4µM | 16.4µM
Cc1ccc(/C=C2\SC(=S)N(CCC(=O)N3CCOCC3)C2=O)cc1 | – | – | – | – | 18.4µM | 16.4µM
O=C(Cc1ccc(S(=O)(=O)N2CCOCC2)s1)N1CCN(S(=O)(=O)c2ccc(Cl)cc2)CC1 | – | ? | – | ? | 23µM | 23µM
COc1ccc2c(c1)C1=NN(/C(C)=C/C(C)=O)C(c3ccc(F)cc3)C1CC2 (stereo not drawn) | – | – | – | – | ? | ?
CNC(=S)N1N=C(c2ccc(Br)cc2)CC1c1ccc(N(C)C)cc1 (stereo not drawn) | – | – | – | – | ? | ?
COc1ccccc1C(=O)C1CCCN(C(=O)c2ccc(Cl)cc2)C1 (stereo not drawn) | – | – | · | – | 16.4µM | ?
CCOC(=O)C1(CCOc2ccccc2)CCN(Cc2ccc3c(c2)OCCO3)CC1 | – | -88.2 | · | – | ? | ?
Cc1nc(SCc2nc3ccc(Cl)cc3[nH]2)c2oc3ccccc3c2n1 | – | · | – | 7.94µM | · | ·
CCOC(=O)CNC(=O)c1cc2c(=O)n3cccc(C)c3nc2n1C | – | · | – | – | – | –
COc1ccc(CCNC(=O)CCn2c(=O)c3ccccc3n(Cc3ccccc3)c2=O)cc1OC | – | · | – | – | 18.4µM | ?
CSCC[C@H](NC(=O)[C@H](CCC(N)=O)NC(=O)[C@H](CCCCN)NC(=O)[C@H](CCCNC(=N)N)NC(=O)[C@H](Cc1ccc(O)cc1)NC(=O)[C@H](CCCNC(=N)N)NC(=O)[C@H](CO)NC(=O)[C@H](Cc1ccc(O)cc1)NC(=O)[C@H](CO)NC(=O)[C@H](CC(=O)O)NC(=O)[C@@H](NC(=O)[C@@H](N)Cc1ccccc1)[C@@H](C)O)C(=O)N[C@@H](C)C(=O)N[C@H](C(=O)N[C@@H](CCCCN)C(=O)N[C@@H](CCCCN)C(=O)N[C@@H](Cc1ccc(O)cc1)C(=O)N[C@@H](CC(C)C)C(=O)N[C@@H](C)C(=O)N[C@@H](C)C(=O)N[C@H](C(=O)N[C@@H](CC(C)C)C(=O)NCC(=O)N[C@@H](CCCCN)C(=O)N[C@@H](CCCNC(=N)N)C(=O)N[C@@H](Cc1ccc(O)cc1)C(=O)N[C@@H](CCCCN)C(=O)N[C@@H](CCC(N)=O)C(=O)N[C@@H](CCCNC(=N)N)C(=O)N[C@H](C(=O)N[C@@H](CCCCN)C(=O)N[C@@H](CC(N)=O)C(=O)N[C@@H](CCCCN)C(N)=O)C(C)C)C(C)C)C(C)C | · | · | – | · | · | ·

Screening data deposited in PubChem by National Center for Advancing Translational Sciences (NCATS).
